CHX counter: Cycloheximide Counterscreen for Small Molecule Inhibitors of Shiga Toxin; cell reporter, cycloheximide protein synthesis inhibition counterscreen; 12% of 300,000 active; max response, %; in the data active = max response mostly above about 13%, no sharp cut-off; inactive = mostly below about 14%; note: read at 38.3 µM for the half of the compounds with a filed dose; 0% is about no effect
FBPA Giardia inh: qHTS Assay for Inhibitors of Fructose-1,6-bisphosphate Aldolase from Giardia Lamblia | A8B2U2 | purified Giardia FBPA | Potency, µM (top dose mostly 59.6 µM), without a hit: at the top dose activity, negative = inhibition, most hits filed as inhibitors | 0.71% of 290,000 active | AID 2451, 2010; note: potency is the fitted concentration of half-maximal effect; % is set by controls: 0 for no effect and ±100 for the full control effect; nearly all actives have a fitted effect of over 55% in size
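40 nM FBPA preincubated 10 min at RT with compound (up to 57.5 uM final), then substrate plus GAPDH/TPI/NAD/arsenate coupling and diaphorase/resazurin added. Fluorescence read after 20 min at RT, 525/598 nm.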
LmPK inh: qHTS Assay for Inhibitors of Leishmania Mexicana Pyruvate Kinase (LmPK); Q27686; purified LmPK, Kinase-Glo ATP luminescence, 1 h; Potency, µM (series often up to 57.5 µM), without a hit: top-dose activity change, negative = inhibition, actives largely listed as inhibitors; 0.37% of 290,000 active; AID 1721, 2009; note: potency is the fitted concentration of half-maximal effect; % is set by controls: 0 for no effect and ±100 for the full control effect
Target sequence (Q27686 whole entry, looked up): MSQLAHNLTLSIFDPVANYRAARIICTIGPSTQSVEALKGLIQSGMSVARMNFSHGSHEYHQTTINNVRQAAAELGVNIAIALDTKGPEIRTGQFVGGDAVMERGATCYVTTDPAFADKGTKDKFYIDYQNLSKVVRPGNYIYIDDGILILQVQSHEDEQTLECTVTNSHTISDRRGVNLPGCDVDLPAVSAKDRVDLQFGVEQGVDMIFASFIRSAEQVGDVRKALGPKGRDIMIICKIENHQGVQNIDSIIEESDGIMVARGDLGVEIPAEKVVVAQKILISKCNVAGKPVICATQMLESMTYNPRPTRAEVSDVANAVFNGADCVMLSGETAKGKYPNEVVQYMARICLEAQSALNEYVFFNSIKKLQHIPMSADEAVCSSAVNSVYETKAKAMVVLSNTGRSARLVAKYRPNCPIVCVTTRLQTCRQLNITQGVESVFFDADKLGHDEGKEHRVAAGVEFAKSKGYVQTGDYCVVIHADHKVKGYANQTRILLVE
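0.1 nM LmPK, 0.5 mM PEP, 0.1 mM ADP; 50 mM imidazole pH 7.2, 7 mM MgCl2, 50 mM KCl; 1 h RT. Kinase-Glo luminescence readout, normalized to no-enzyme (full inhibition) and uninhibited wells.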
Shiga toxin inh: A qHTS for Small Molecule Inhibitors of Shiga Toxin; Vero cells, Shiga toxin protein synthesis inhibition reporter; inhibition, % at 38.7 µM; 9.2% of 290,000 active; AID 2315, 2010; in the data active = inhibition mostly above about 28%, no sharp cut-off; inactive = mostly below about 43%; note: 0% is about no effect
NS1 inh: qHTS Assay for Inhibitors of Influenza NS1 Protein Function; 0.4% of 270,000 active; Potency, µM (doses to about 46.1 µM), without a hit: top-dose activity, positive = more growth; AID 2326, 2010; calls by dose curve; note: potency is the fitted concentration of half-maximal effect; actives are rising curves; nearly all actives have a fitted effect of over 50% in size
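In this qHTS, NS1 from influenza A is expressed in budding yeast, where it slows growth. Cells are switched from glucose to 2% galactose medium (pH 6.0, -URA), treated with compound, and growth recovery is read at OD600.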
An asterisk follows results filed as active; i = inactive; u = inconclusive; x = no result given; [ ] = remark or other dose. Hits are enriched below; roughly 14% of the tested compounds scored in any of these assays. Unless noted, calls come from the whole dose curve; as a rule, active = well fitted curve in the direction sought with a large enough effect; inconclusive = small, poorly fitted or top-dose-only effect, or another doubt; inactive = no such curve, though single readings can be large; an effect the other way counts as inactive or inconclusive.

SMILES	CHX counter	FBPA Giardia inh	LmPK inh	Shiga toxin inh	NS1 inh
CCOc1ccc(-c2nc(CSc3nnc(C)s3)cs2)cc1OC	37*	-2%	0%	89*	-66%
COc1ccc(/C=C/C(=O)NCCc2nc3ccccc3[nH]2)cc1	16*	-2%	2%	20	14%
COc1cc2c(cc1O)-c1ccccc1CN(C)C2	x	-7%	x	x	x
COc1cc(C2CC(=O)Oc3cc(C)cc(C)c32)cc(OC)c1OC (centres undefined)	9	-16%[89.2 µM]	x	i	x
COc1cc(C)nc(Oc2ccc(=O)[nH]n2)n1	22*	3%	-3%	42	-4%
COc1cccc(NC(=O)CSc2nc3c(sc4ccccc43)c(=O)n2CCN(C)C)c1	-8	-20%	-2%	-12	x
COc1ccc(NC(=O)NCc2ccco2)cc1OC	-2	5%	2%	20	-5%
CC(C)(C)OC(=O)CNC(=O)c1[nH]cnc1C(=O)NCC(=O)OCc1ccccc1	10*	u	1%	16	-3%
COC(=O)c1nc2cc3c(cc2c(C)c1C(=O)OC)OCO3	4	2%	-3%	6	2%
Cc1cc(NC(=O)C2CC2)ccc1NC(=O)c1cccs1	10	4%	0%	21	-1%
COCC(=O)Nc1ccccc1C(=O)Nc1ccc(OC)cc1	22*	-6%	-3%	51*	-1%
CN(C(=O)CO/N=C/c1ccc(Cl)cc1)c1ccccc1	9	4%	-4%	19	0%
CCC(=O)N1CCN(c2ccc(Cl)cc2NC(=O)c2ccc3c(c2)OCCO3)CC1	2	-3%	7%	-9	-69%
CC(=O)OCC1C2CC[C@H]3C(OCc4ccc(F)cc4C(F)(F)F)OC[C@]4(C)[C@H]3C2=C(CN4C(=O)OC(C)(C)C)[C@H](C)C1COC(C)=O (some centres undefined)	x	-4%	x	x	x
COc1ccc(C(=O)N/N=C(\C)CC(=O)N2CCN(C=O)CC2)cc1	31*	-3%	-7%	24	-2%
O=C(CNC(=O)c1ccccc1F)OCc1csc(-c2ccccc2)n1	18*	-8%	-3%	31	-32%
COc1ccccc1COc1ccc2c(C)c(CC(=O)O)c(=O)oc2c1C	-2	5%	-1%	-6	13%
Cc1cc(S(=O)(=O)N2CCOCC2)ccc1OCC(=O)Nc1ccc(Br)cc1F	-4	4%	-11%	-5	0%
Nc1nc2ccc(O)cc2s1	5	0%	-3%	10	-9%
COCCNC(=O)c1cc(Br)ccc1Cl	-1	1%	-1%	-6	5%
O=C(O)[C@H]1NCCC[C@H]1C(=O)O	x	-5%	x	x	1%
CC(C)(C)c1ccc(C(=O)/C(C#N)=C/c2cccs2)cc1	33*	0%	-13%	73*	0%
Cc1nc(N)sc1N=Nc1ccccc1C(F)(F)F	45*	14%	-7%	112*	-1%
O=C(CCc1ccccc1)Nc1cccc([N+](=O)[O-])c1	16	-3%	1%	25	x
C/C(=C\C[Si](C)(C)C)CCC=O	x	-6%	x	x	x
SMILES	CHX counter	FBPA Giardia inh	LmPK inh	Shiga toxin inh	NS1 inh
CCOC(=O)c1ccc(NC(=O)c2cccc(C)c2[N+](=O)[O-])cc1	20*	0%	5%	52*	-6%
Cc1nn(-c2nc3ccccc3s2)c(N)c1-c1ccccc1	72*	13%	-7%	91*	14%
O=C(CSc1nnnn1Cc1ccccc1)Nc1ccc2c(c1)OCO2	13*	3%	-3%	33*	-6%
O=C(CNCc1ccc(F)cc1)Nc1ccc(C(=O)N2CCCCC2)cc1	-1	-29%	-8%	-7	-20%
COC(=O)[C@@H](NC(=O)O[C@@H]1C(=O)c2cc(OC)ccc2O[C@H]1c1cccc(OC)c1)C(C)C	x	0%	x	x	x
O=C(Cc1ccccc1)N/N=C/c1ccc2cccc(O)c2n1	32*	-22%	-3%	38	-5%
Cc1ccc2nc(NC(=O)CCNS(=O)(=O)c3cccs3)sc2c1	26*	-1%	-5%	79*	-6%
COc1ccc(CNCC(=O)Nc2ccccc2-n2cccc2)cc1	10	15%	0%	7	x
Cc1cc(C)n2cc(CSc3nc4ccccc4s3)nc2n1	36*	-16%	4%	40*	-4%
C/C(=N\Nc1ccc([N+](=O)[O-])cc1)c1ccc2c(c1)OCO2	30*	-5%	8%	81*	x
Cn1cc(C(=O)N/N=C/c2cc(Br)cs2)c2ccccc21	-2	2%	4%	0	-4%
CCOC(=O)c1ccc2nc(Nc3nc4ccc(F)cc4s3)sc2c1	150*	11%	-2%	147*	-5%
CN(C(=O)c1cccc(NC(=O)c2ccccc2)c1)C1CCCCC1	5	x	-11%	-32	-13%
CC(=O)Nc1ccc(OCc2nnc(-c3ccc(Cl)cc3)o2)cc1	20*	5%	3%	58	-7%
O=C1CC(C(=O)N2CCCc3ccccc32)CN1c1ccc(F)cc1 (centres undefined)	25*	-3%	-5%	75*	10%
O=C(OCc1csc(-c2ccccc2)n1)c1cccs1	34*	-3%	-19%	49*	-76%
Cc1ccc(-c2cc(C(=O)Nc3nccs3)c3ccccc3n2)o1	-2	-9%	-18%	-5	-25%
Cc1cnc(NC(=O)Nc2ccc(OCc3ccccc3)cc2)c(Br)c1	16*	7%	-4%	26	1%
CC(=O)c1ccc(NC(=O)C2CC(=O)N(Cc3ccccc3)C2)cc1 (centres undefined)	29*	3%	3%	101*	10%
CC(C)NC[C@@H](O)c1ccc(O)c2ncccc12	x	x	x	x	-2%
COc1ccc(C(=O)NCCN2C(=O)S/C(=C\c3cccnc3)C2=O)cc1[N+](=O)[O-]	25*	-10%	0%	43*	-7%
CC[C@H](C)[C@H](NC(=O)[C@H](Cc1ccccc1)NC(=O)[C@H](CCC(=O)O)NC(=O)[C@H](CCCCN)NC(=O)[C@H](C)NC(=O)[C@H](C)NC(=O)[C@H](CCC(N)=O)NC(=O)CNC(=O)[C@H](CCC(=O)O)NC(=O)[C@H](CC(C)C)NC(=O)[C@H](Cc1ccc(O)cc1)NC(=O)[C@H](CO)NC(=O)[C@H](CO)NC(=O)[C@@H](NC(=O)[C@H](CC(=O)O)NC(=O)[C@H](CO)NC(=O)[C@@H](NC(=O)[C@H](Cc1ccccc1)NC(=O)[C@@H](NC(=O)CNC(=O)[C@H](CCC(=O)O)NC(=O)[C@H](C)NC(=O)[C@@H](N)Cc1cnc[nH]1)[C@@H](C)O)[C@@H](C)O)C(C)C)C(=O)N[C@@H](C)C(=O)N[C@@H](Cc1c[nH]c2ccccc12)C(=O)N[C@@H](CC(C)C)C(=O)N[C@H](C(=O)N[C@@H](CCCCN)C(N)=O)C(C)C	10	-1%	x	-3	x
Cc1ccc(C(=O)C2Oc3ccccc3C3CC(c4ccc(C)cc4)=NN23)cc1 (centres undefined)	53*	0%	1%	60*	3%
COc1ccc(/C(N)=N/OC(=O)CCc2ccccc2)cc1	52*	-11%	0%	93*	-1%
O=c1cc(-c2ccc(O)cc2)oc2ccc(O)cc12	55*	7%	-10%	54*	x
C=CCSC[C@@H]1Nc2cc(Cl)c(S(N)(=O)=O)cc2S(=O)(=O)N1	x	-22%[21.7 µM]	x	x	x
Cc1nnc(SCC(=O)Nc2ccc3c(c2)OCCO3)n1N	10	3%	-9%	18	-6%
CC(=O)c1ccc(NC(=O)CSCCO)cc1	21*	1%	-1%	81*	3%
COc1cccc(C(=O)Nc2nc(C)cs2)c1	35*	-4%	u	68*	-16%
